Only some compounds are listed: those with a hit (about 7.9% of all), similar ones and a draw of the others.
LASV entry inh: qHTS for Inhibitors of binding or entry into cells for Lassa Virus; 1.2% of 300,000 active; Potency, µM (doses to about 37.9 µM), for the others: top-dose activity change, negative = inhibition, usual class: inhibitors; Lassa virus pseudotype entry inhibition, cell reporter; calls by dose curve; tested in HEK293 cells; also: potency is read from the fitted curve at half-maximal effect; nearly all actives have a fitted effect of over 50% in size
FMDV antiviral: High Throughput Screening for Foot and Mouth Disease Virus Antivirals; FMDV antiviral cell-based qHTS; Potency, µM (titrated, usually from 57.9 µM), without a hit: at the top dose activity change, negative = inhibition, hits mostly inhibitors; 1.2% of 410,000 active; calls by dose curve; tested in HEK293T cells; also: read-out not given here; potency is read from the fitted curve at half-maximal effect; nearly all actives have a fitted effect of over 45% in size
HCV inhibitor: qHTS Assay for Inhibitors of Hepatitis C Virus (HCV). Huh7.5.1 HCVcc-Cre infection, luciferase reporter, 44 h. 3.4% of 340,000 active. Potency, µM (top dose mostly 41.8 µM), for inactives: at the highest dose activity change, negative = inhibition, most hits filed as inhibitors; active = well fitted inhibition curve with a large enough effect; inconclusive = small, poorly fitted or top-dose-only effect, or another doubt; inactive = no such curve, though single readings can be large or run the other way; also: potency is read from the fitted curve at half-maximal effect
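Seed cells (1,000/well) for 4 h; treat with compound and infect with HCVcc-Cre, moi about 0.5. Incubate 44 h, then detect luciferase activity.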
Marburg entry inh: qHTS for inhibitors of binding or entry into cells for Marburg Virus. 1.8% of 300,000 active. Potency, µM (titrated, usually from 37.8 µM), for the others: top-dose activity change, negative = inhibition, usual class: inhibitors. Marburg virus pseudotyped entry inhibition, cell reporter; calls by dose curve; tested in HEK293 cells; also: potency is read from the fitted curve at half-maximal effect
HCMV antiviral: qHTS Assay for inhibitors of the human cytomegalovirus (HCMV); activity change, negative = inhibition, % at 57.5 µM; AID 1259415, 2018; HFF cells, HCMV-luciferase reporter, 72 h; active compounds read low; 4.5% of 410,000 active; in the data active = activity change below about -60%; inconclusive = no clear call, values can overlap the other calls; inactive = above about -39%
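Two compound doses tested in HFFs infected with HCMV-luciferase, MOI 1 PFU/cell, 72 h at 37C. Lysate luminescence read with OneGlo; data normalized against buffer-only and 10uM Salinomycin inhibitor controls.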
Starred values were filed as active, the others as inactive; ? = inconclusive; . = not tested or not shown; [ ] = another dose, or the depositor's remark. % is scaled to controls: 0 for no effect and ±100 for the full control effect.

SMILES	LASV entry inh	FMDV antiviral	HCV inhibitor	Marburg entry inh	HCMV antiviral
Cc1ccc(S(=O)(=O)N(CC(=O)N2CCCCCC2)c2ccccc2F)cc1	10µM*	29%	11%	11%[46.1 µM]	-62*
CC1CN(S(=O)(=O)c2cccc(C(=O)Nc3ccc(S(=O)(=O)NC4=NCCCCC4)cc3)c2)CC(C)O1 (stereo not given)	-8%	-1%	-21%	?	-32
CCCCn1c(N)c(N(CCOC)C(=O)CSc2n[nH]c(-c3ccc(OC)cc3)n2)c(=O)[nH]c1=O	-9%	10%	15%	?	-76*
Brc1ccc2[nH]c3nc(SCCN4CCOCC4)nnc3c2c1	0.5µM*	?	-15%	?	4
Cc1ccc(Cn2nc(C)c(NC(=O)c3cc(-c4ccc5c(c4)OCO5)on3)c2C)cc1	0%	-24%	?	?	-60*
Cc1ccccc1N=Cc1cccc(O)c1O	?	-4%	9%	?	.
CN(C)c1ccc(NC(=O)CSc2nc(N)c(C(=O)Nc3ccc(N(C)C)cc3)s2)cc1	?	?	10µM*	?	?
O=C(Cn1cc(S(=O)(=O)N2CCN(c3ccccc3F)CC2)c2ccccc2c1=O)NCCCN1CCCCCC1	5%	-6%	22µM*	?	-17
CCc1cccc2c(C(=O)CN3C(=O)NC(C)(c4cccc5ccccc45)C3=O)c[nH]c12 (stereo not given)	?	?	?	?	54
COc1ccc(/C=C2/SC(=S)N(CCC(=O)N3CCN(C)CC3)C2=O)cc1	?	17%	?	?	?
Cc1ccc(NC(=O)c2ccc(=O)n(Cc3ccccc3C)c2)c(C)c1	12%[46.1 µM]	8%	.	.	-38
Cc1cc(NC(=O)CSc2nnc(C3COc4ccccc4O3)n2C)no1 (stereo not given)	-6%	14%	11%	8%[46.1 µM]	-78*
CCCc1c(NC(=O)Nc2ccc(Cl)cc2Cl)cnn1-c1ccccc1	?	0%	?	0.89µM*	?
CCCOc1ccc(C2NC(=S)NC(C)=C2C(=O)c2ccccc2)cc1OC (stereo not given)	-4%	-3%	?	15µM*	?
O=C(NCc1cccs1)C(=O)c1cn(CC(=O)N2CCOCC2)c2ccccc12	11%	8%	1%	1%[46.1 µM]	-96*
CSc1ncc(Cl)c(C(=O)Nc2nc3ccc(F)cc3s2)n1	2%[46.1 µM]	-7%	.	11%[46.1 µM]	27
CC1CCc2sc(C(=O)OCC(=O)NCc3ccccc3)cc2C1 (stereo not given)	10µM*	-15%	10%	-22%	-20
O=C1NCCc2c1[nH]c1ccc([N+](=O)[O-])cc21	.	3%	?	13%[46.1 µM]	1
COC(=O)c1ccc(/C=N/NC(=O)C(=O)NCC2CCCO2)cc1 (stereo not given)	-1%	-4%	4%	-4%	8
O=C1c2[nH]nc(-c3ccccc3O)c2C(c2cccc(Br)c2)N1Cc1ccncc1 (stereo not given)	?	10%	.	?	-82*
COc1ccc2nc(Cl)c(C=O)c(N3CCOCC3)c2c1	.	46%	.	.	6
COc1cc(C2Nc3ccccc3C(=O)N2c2ccc3c(c2)OCCO3)ccc1OCC(C)C (stereo not given)	?	-11%	?	?	4
COc1ccc(NC(=O)N(C2CCCCC2)C2CCN(C(C)C)CC2)c(OC)c1	-14%	-6%	3.5µM*	?	-9
O[C@@H]1CN(CC2CCCCC2)[C@@H](c2ccccc2)C[C@H]1n1cc(C2CC2)nn1	.	-19%	.	.	-21
O=C(Nc1ccncc1)c1cccn(Cc2ccccc2)c1=O	-27%[46.1 µM]	?	8.9µM*	?	-75*
CCOC(=O)OC[C@H]1O[C@H](c2ccc(C(C)=O)cc2)C=C[C@@H]1Oc1ccc(-c2ccccc2)cc1	.	.	.	3%[14.2 µM]	.
Cc1ccc(Cn2nnc3c(=O)[nH]c(C4CCN(S(=O)(=O)c5cc(C)ccc5C)CC4)nc32)cc1	14µM*	?	?	?	37
Cc1ccc(CNC(=O)c2ccc3c(O)c(S(=O)(=O)c4ccc(Cl)cc4)c(=O)[nH]c3c2)cc1	6%[46.1 µM]	-11%	.	.	23
COc1ccc(C(C)NC(=O)c2ccccc2)cc1 (stereo not given)	-16%	.	26%	-10%	-25
CCOC(=O)c1ccccc1NC(=O)Cn1c(=O)n(CCC(=O)N2CCc3ccccc3C2)c(=O)c2ccccc21	?	-11%	.	?	-11
